High-throughput results from PubChem.
Tgondii IFNg – T. gondii growth inhibition under IFN-gamma | Toxoplasma gondii growth in IFN-gamma-treated host cells; active compounds read low | activity change, negative = inhibition, % (concentration not given with the values) | 69,000 tested, 3.8% active | AID 1259416; in the data active means activity change below about -70%, passing the limit was not always enough;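 further: host cells are HeLa cells infected with Toxoplasma gondii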
Each line names hits and unclear results; the compound was inactive in the other large screens; ! = not active in a repeat. The sample as a whole holds a higher share of hits than the screen did.

Cc1ccc2c(c1)c(Cn1cc(-c3sccc3C)nn1)nn2C	Tgondii IFNg -86
CCc1ccc(NC(=O)C(=O)NCCc2csc(-c3ccc(Cl)cc3)n2)cc1	none
CCOc1ccccc1OCCN[C@H](C)Cc1ccc(OC)c(S(N)(=O)=O)c1	none
Cc1ccc(-c2coc(-c3ccc(NS(=O)(=O)c4cccc(Cl)c4)cc3)n2)cc1C	none
Cc1ccc(N2CCCC3(CCN(CCN(C)C)C3=O)C2)nn1 (stereo unspecified)	none
CCn1c(C2CCCN(Cc3ccc(S(C)(=O)=O)cc3)C2)nn(C)c1=O (stereo unspecified)	none
CNc1nc(CN2CCCC(N3CCCC3=O)C2)cs1 (stereo unspecified)	none
CCOC1COC2(CCN(S(C)(=O)=O)CC2)C1 (stereo unspecified)	none
COCCN1C[C@]23CN(C(=O)COC)C[C@@H](C[C@H]2S1(=O)=O)O3	none
O=C(NCc1c(Cl)cccc1Sc1ccc(Cl)cc1)c1ccc(Cl)cc1	Tgondii IFNg -102
C[C@@H]1CN([C@@H](C)CO)S(=O)(=O)c2ccc(-c3ccncc3)cc2O[C@H]1CN(C)S(C)(=O)=O	none
Fc1ccc(CNC(=S)NC(Cc2ccccc2)c2ccccc2)cc1 (stereo unspecified)	Tgondii IFNg -94
O=S(=O)(c1ccccc1F)N1CCC(c2nc3ccc(-c4ccncc4)cn3n2)CC1	none
O=C(Nc1ccc2ccccc2n1)c1ccc(Cl)cc1	none
CN(C)S(=O)(=O)c1ccc2c(c1)cc(C(=O)NC1CCCCCC1)n2Cc1ccncc1	none
Cc1oc(-c2ccc(C(=O)NCc3cccs3)cc2)nc1CN1CCc2ccccc21	Tgondii IFNg -94
CO[C@H]1CN(C)C(=O)c2cc(NC(=O)c3ccc(Oc4ccccc4)cc3)ccc2OC[C@H](C)NC[C@@H]1C	Tgondii IFNg -92
O=C(c1ccco1)N1CCN(CC(=O)N2c3ccccc3Sc3ccccc32)CC1	none
CCCCOc1cc(C(=O)NCCN(CC)CC)c2ccccc2n1	none
CCc1ccccc1NC(=O)N1CCC2(CC1)Nc1ccccc1-n1cccc12	none
CNC(=O)CCN(C)C1CCN(c2cccc(C)c2C)CC1	none
CCOc1ccc(CNC(=O)Cn2ncc3c(N4CCCC4)ncnc32)cc1OCC	none
COC1CC2CC1CN2c1ncccn1 (stereo unspecified)	none
Cc1ccc(-c2nn3c(=O)c(C)nnc3s2)cc1C	none
COc1cccc([C@@H]2CCN(C3CCN(S(C)(=O)=O)CC3)C[C@H]2O)c1	none
C=C1C2(C(=O)N3CCC(c4cccc(OC)c4OC)C3)CCC(C2)C1(C)C (stereo unspecified)	none
CC(=O)N1CCCC1C(=O)N1CC(C(=O)O)C1 (stereo unspecified)	none
Nc1[nH]nc2nc3ccccc3nc12	none
O=C(Nc1ccccc1C(=O)NCc1cccnc1)c1cc2ccccc2o1	none
CC(C)c1noc(CCC(=O)Nc2ccc(N3CCCC3)c3nonc23)n1	none
CCOC(=O)c1nc(N2CCOCC2)c2ccccc2n1	none
COCC#Cc1ccc2c(c1)O[C@H](CN(C)C(=O)C1CCOCC1)[C@H](C)CN([C@@H](C)CO)S2(=O)=O	none
O=C(Nc1cnn(-c2ncncc2N2CCSCC2)c1)C1CCCCC1	none
C=C1/C(=C\C=C2/CCC[C@]3(C)[C@@H]([C@H](C)CC[C@@H](O)C(C)C)CC[C@@H]23)C[C@@H](O)C[C@@H]1O	none
CCN1CCOCC12CCN(c1ccc(C#N)cc1)CC2	none
O=C1CCC[C@@H]2[C@@H]3CCC[N+]4([O-])CCC[C@H](CN12)[C@@H]34 (stereo partly specified)	none
COC(=O)[C@@H]1C[C@@H](N(C)C)CN1CC1=Cc2cccc(OC)c2OC1	none
Cc1cccc(CCNC(=O)c2ccc(-c3nc(CN4CCN(c5ccccc5)CC4)c(C)o3)cc2)c1	none
COc1cccc(C(=O)N2CCc3c([nH]c4ccccc34)C2c2ccc(C)cc2)c1 (stereo unspecified)	Tgondii IFNg -126.5
COc1ccc(F)c(CN2CCC(NS(C)(=O)=O)CC2)c1Cl	none
Cc1nc(-c2cn(C(C)C)c3ncccc23)sc1C(=O)N1CCCCC1C (stereo unspecified)	Tgondii IFNg -106
CCn1c(CN2CCCC2c2nc(-c3ccncc3)no2)nc2ccccc21 (stereo unspecified)	none
CC(=O)c1cc(C(=O)N2CC(CN3CCOCC3)c3ccccc32)cs1 (stereo unspecified)	none
COc1ccccc1-c1nc(Cn2nnc(-c3nc(-c4ccccc4C)no3)c2C)c(C)o1	none
O=C(NCc1ccco1)c1c(O)c2cccnc2n(-c2cccc(F)c2)c1=O	none
CC(C)(C)c1ccc2cc(C#N)c(C#N)cc2c1	Tgondii IFNg -80
CCC(=O)Oc1ccc(C(=O)Nc2ccc([N+](=O)[O-])cc2)cc1	none
O=C(CCc1nnc(-c2ccccc2)o1)NCc1ccccc1OC(F)(F)F	none
CCn1cnc2c1C(C(=O)O)CN(c1ccc(C)nn1)C2 (stereo unspecified)	none
Cc1cccc(NC(=O)C(=O)NCCc2csc(-c3cccc(F)c3)n2)c1	Tgondii IFNg -87
O=C(c1ccco1)N1CCc2c([nH]c3ccccc23)C1c1ccc(Cl)cc1 (stereo unspecified)	Tgondii IFNg -87.6
